Each structure is given as a SMILES string. Hit rate of the full screen: of about 2,100 compounds, about 760 (36%) were called active. The list is a sample of the results. Unmarked numbers belong to inactive results.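 How the source made its calls: active means thallium-flux fluorescence traces judged by eye to show enhanced or reduced glutamate response, manual score 1 or -1, so both directions (some results past the limit were not filed as active); inactive means the rest, including fluorescent or raised-baseline compounds.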

The nature of this test: non-GIRK thallium flux modulation in mGlu8 cells, confirmation, counter-screen for GIRK activator project, cell-based, HEK-293 rmGlu8, no GIRK (AID 623868).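 Further: extra codes mark interference with 3 for fluorescent and 4 for baseline rise.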 As to conditions: thallium flux fluorescence, at 10 µM, actives lie on both sides, codes: 1 enhancer, -1 blocker, 0 none, thallium stimulus containing EC20 glutamate. For orientation: A counterscreen serves to expose hits that act by an unwanted route or on another target.
On to `O=C(Nc1ccc(O)c(-c2nc3ccccc3s2)c1)C1=COCCO1`, for which the manual score was 0. For `CC(NC(=O)c1ccccc1NC(=O)CSc1nnnn1C)c1ccccc1` (configuration not stated), the manual score is 0. On to `CCSc1nc(-c2ccccc2)c(C#N)c(=O)[nH]1`, for which the manual score is -1 (active). To `O=c1c2cc(Br)ccc2nc(-c2cccc(C(F)(F)F)c2)n1O` belongs 1 (active); to `Cc1ccccc1NC1=NC(=S)N(c2ccccc2)C12CCOC(C)(C)C2` (configuration not stated), 1 (active).

As to `COC(=O)c1ccccc1NC(=S)NC(NC(=O)c1ccccc1[N+](=O)[O-])C(Cl)(Cl)Cl` (configuration not stated), the manual score is 1 (active). Consider `CC(C)OC(=O)/C(=C/c1cccnc1)NC(=O)c1ccccc1`, for which the manual score was 0. Consider `O=C(NC(=S)Nc1ccc(N2CCCCC2)cc1)c1cccs1`, for which the manual score is 1 (active). Turning to `CCOc1ccc(C(=O)CN2CCN(S(=O)(=O)c3ccc(Br)cc3)CC2)cc1`, the manual score was 0. The same measure for `CC1CCCCC1n1c(=S)[nH]c2ccccc2c1=O` (configuration not stated): 1 (active); for `CC(=O)Nc1ccc(NC(=O)CSc2nccn2Cc2ccccc2)cc1`: 0; for `Cc1ccc(-c2cnc(NC(=O)CCC(=O)N3CCCCC3)n2C)cc1`: 0. To `Cc1ccc(NC(=S)c2nc3ccccc3[nH]2)cc1` belongs 1 (active); to `Cc1ccc2nc(NCc3ccccc3)[nH]c2c1`, 0; to `O=C(Nc1nnc(SCc2ccc(F)cc2)s1)C1CC(=O)N(c2ccc3c(c2)OCCO3)C1` (configuration not stated), 0. As for `COc1ccc(/C=C/c2nc3sc4c(c3c(=O)o2)CCC4)cc1`, the manual score is 3. As to `Cn1c(SCC(=O)N2c3ccccc3CCc3ccccc32)nnc1-c1ccc(O)cc1`, the manual score is 0. Consider `O=C(NC(=Nc1ccccc1)N1CCOCC1)Nc1ccccc1`, for which the manual score is 0.

For `COCc1nnc(NC(=O)C(C)C)s1`, the manual score was 0. In the case of `COc1ccc(/C=N\NC(=S)SCN2C(=O)C3CCC(C)(C2=O)C3(C)C)cc1` (configuration not stated), the manual score was 1 (active). The same measure for `CCN1C(=O)/C(=C/c2ccc(C)s2)NC1=S`: 0.5; for `CCn1c(SCC(=O)NC(=O)NCc2ccco2)nc2sc(C)c(C)c2c1=O`: 1 (active); for `CCCCN(Cc1ccccc1)S(=O)(=O)c1ccc2[nH]c(=O)oc2c1`: 0. `COc1ccc(CCC(=O)NCc2cnn(C)c2)cc1`: the manual score was 0. For `O=C1Nc2cc(S(=O)(=O)N3CCCC3)ccc2N2CCCC12` (configuration not stated), the manual score was 0.

Take `S=C(Nc1ccc(Cl)cc1Cl)Nc1ccccc1Oc1ccccc1`: the manual score is 1 (active). For `CCOC(=O)c1c(NS(=O)(=O)c2ccc(Br)cc2)sc2c1CCC2`, the manual score is 1 (active). For `CCCCn1c(SCc2nc(N)nc(Nc3ccccc3C)n2)nc2ccccc2c1=O`, the manual score is 0.

In the case of `COc1ccccc1CNC(=O)c1c(N)n(CCCN2CCOCC2)c2nc3ccccc3nc12`, the manual score is 0. With `COC(=O)c1cc(=O)n(CCc2ccc(OC)cc2)c(=Nc2ccc(F)c(Cl)c2)s1`, the manual score is 0. As for `COc1ccc(C(=O)C2C(c3ccc(-c4ccccc4[N+](=O)[O-])o3)NC(=O)NC2(O)C(F)(F)F)cc1` (configuration not stated), the manual score is 0.5.

In the case of `COC(=O)c1ccc(-n2c(C)cc(C(=O)CSc3ccc(NC(C)=O)cc3)c2C)cc1`, the manual score was 0. With `COC(=O)c1ccc(NC(=O)CSc2nnc(COc3ccccc3)n2C)cc1`, the manual score is 3.

As for `CCCCOC(=O)Nc1ccc(C(=O)OCCC)cc1`, the manual score is 0. Consider `CCn1c(NC(=O)Nc2cccc(C)c2C)cc2sccc21`, for which the manual score was 0. To `CC(C)CC(=O)Nc1cccc2c1C(=O)N(c1ccccc1)C2=O` belongs -1 (active). For `O=C(NC(=S)Nn1cnc2c(cnn2-c2ccccc2)c1=O)c1ccc(Oc2ccccc2)cc1`, the manual score is 1 (active).

Consider `CCOC(=O)c1[nH]c(C)c(C(=O)NC2CCCCC2)c1C`, for which the manual score was 0. As for `Cc1conc1NC(c1cccs1)c1ccc2cccnc2c1O` (configuration not stated), the manual score is 0.5. `O=C(O)C1C2C=CC(C2)C1C(=O)NCCc1cccc(Cl)c1` (configuration not stated): the manual score is 0. For the molecule `CCc1nc(N2CCOCC2)c(C#N)c2c1CCCC2`, the manual score was 0. As to `COc1cc(OC)cc(C(=O)NC(=S)NCCc2ccccc2)c1`, the manual score was 0. Regarding `CC12CCC(C(=O)N(CSC(=S)N/N=C\c3ccccc3O)C1=O)C2(C)C` (configuration not stated), the manual score was 1 (active). The same measure for `CCOC(=O)C1CCN(C(=O)NC23CC4CC(CC(C4)C2)C3)CC1`: 0; for `OCCCN=c1cc(-c2ccccc2)oc2ccc(Cl)cc12`: -0.5; for `CN1CCN(C(=O)c2sc(=S)n(-c3ccccc3)c2N)CC1`: 0. Take `CCCC1=C(C(=O)OCC)C(c2ccc(F)cc2)n2ncnc2N1` (configuration not stated): the manual score is -0.5.

For the molecule `O=C(CSc1nnnn1-c1ccc(O)cc1)Nc1cccc(S(=O)(=O)N2CCCC2)c1`, the manual score was 0.

Turning to `CC(C)CNC(=S)NC(=O)c1ccc([N+](=O)[O-])cc1`, the manual score was 1 (active).

As for `CCCCCNc1nc(-c2ccccc2)cs1`, the manual score was 0.

Take `Cc1cc(C)n(-c2nnc(C)n2/N=C/c2ccccc2OCc2ccccc2Cl)n1`: the manual score is -1 (active). Consider `O=C1c2ccsc2SCCN1Cc1c(Cl)cccc1Cl`, for which the manual score was 0. `CC(C)N(C(=O)CSc1ncnc2sc(-c3ccccc3)cc12)C(C)C`: the manual score is 1 (active). Regarding `Cc1sc2nc(C(C)C)nc(SCC(=O)N3c4ccccc4CC3C)c2c1C` (configuration not stated), the manual score is 1 (active). `COc1ccc(-n2c(=S)[nH]c3ccccc32)cc1`: the manual score is 1 (active). As for `CCOc1ccccc1OCCCCCc1c(C)n[nH]c1C`, the manual score is 0. Regarding `CC(C)OC(=O)CC12CN3CN(C1)CC(CC(=O)OC(C)C)(C3)C2=O`, the manual score was 0. To `COc1cc(NC(=O)CCn2c(=O)[nH]c3ccsc3c2=O)cc(OC)c1` belongs 0. The same measure for `O=S(=O)(Nc1ccc(S(=O)(=O)Nc2cccc3ccccc23)cc1)c1ccccc1`: 0; for `S=c1[nH]cnc2scc(-c3ccccc3)c12`: 1 (active). As to `CCOC(=O)Cc1csc(NC(=S)NC(=O)c2ccccc2)n1`, the manual score was 1 (active). With `CC(C)CCn1c(CN2CCN(Cc3ccccc3)CC2)nc2c1c(=O)[nH]c(=O)n2C`, the manual score was 0. Take `CC(C)CC(=O)Nc1ccccc1-c1nnn(CC(=O)N2CCc3ccccc3C2)n1`: the manual score is 0.

For `CCc1ccc2c(c1)C1(NN=C(c3ccc(C)cc3)S1)C(=O)N2` (configuration not stated), the manual score was 0. To `Cc1cc(C)nc(N2CCCC(C(=O)NCCc3ccc(F)cc3)C2)n1` (configuration not stated) belongs 0. Take `CCOC(=O)CSc1cccc2cccnc12`: the manual score was 1 (active). With `CCc1cc2cccc(C)c2nc1SCC(=O)c1ccc(NC(C)=O)cc1`, the manual score was 1 (active). To `C=COCCNC(=O)Nc1ccc(Cl)c(Cl)c1` belongs 0; to `CC1=CC(C)(C)n2c(O)c(N=NC(N)=S)c3cccc1c32`, 0.5; to `O=c1c2cccnc2[nH]c(=S)n1CCCN1CCN(c2ccc(F)cc2)CC1`, 1 (active). In the case of `CC(/C=N/n1c(COc2ccccc2)n[nH]c1=S)=C\c1ccccc1`, the manual score is 0. `CCOc1ccccc1-c1c2cc(O)c(=O)cc-2oc2cc(O)c(O)cc12`: the manual score was 0.

For the molecule `Fc1ccc2nc(-c3ccccc3)nc(SCc3nnc(-c4ccccc4)o3)c2c1`, the manual score is 1 (active). Regarding `O=C(COc1ccc(Cl)cc1Cl)Nc1ccccn1`, the manual score was 0. Take `CSc1nc(N2CCOCC2)c2c(c1C#N)CC(C)(C)OC2`: the manual score is 0. Regarding `O=C(NNC(=O)c1cc(-c2ccccc2)n(-c2ccccc2)n1)c1cccc([N+](=O)[O-])c1`, the manual score was 1 (active).

For `C=CCn1c(=S)[nH]c2nc3c(cc2c1=O)CCCC3`, the manual score is 1 (active). In the case of `Cc1ccccc1Nc1nc2nonc2nc1N1CCOCC1`, the manual score was 0. The same measure for `CC(NC(=O)COc1ccccc1)C(=O)NC1=NCCS1` (configuration not stated): 0; for `CC(=O)Oc1ccc(N(C(C)=O)S(=O)(=O)c2cccs2)c2ccccc12`: 0; for `Cc1c(C(=O)NCc2cccnc2)oc2ccc(S(=O)(=O)N3CCC4(CC3)OCCO4)cc12`: 0. As to `COc1ccc(Nc2nc(-c3cccc([N+](=O)[O-])c3)nc3ccccc23)cc1`, the manual score is 0. Regarding `Cc1cc2[nH]c(=O)c3ccccc3n2n1`, the manual score is 0.

For `COc1cccc(NC(=O)Cn2cc(C#N)c3ccccc32)c1`, the manual score is 0. `CCOc1ccc(Nc2ncnc(N)n2)cc1`: the manual score is 0. The same measure for `CC(C)OCCCn1c(=S)[nH]c2cc3c(cc2c1=O)OCO3`: 1 (active); for `COc1cc2cnncc2cc1OC`: 0. To `CC(C)NS(=O)(=O)c1ccc(OCC(=O)Nc2ccc3c(c2)OCO3)c(Cl)c1` belongs 0; to `CCCCn1c(SCC(N)=O)nc2c(sc3ccccc32)c1=O`, 1 (active). As for `O=C(NC(=S)Nc1ccc(N2CCOCC2)cc1)c1cccc(Cl)c1`, the manual score is 1 (active). Take `CCOc1ccc(-n2c(Cc3cc(=O)[nH]c(=O)[nH]3)nnc2SC(C)C(=O)OC)cc1` (configuration not stated): the manual score is 0. Take `Cc1ccn2c(NC3CCCCC3)c(C(C)C)nc2c1`: the manual score is 0.

Regarding `C/C(=N\NC(=O)c1ccc(Cl)cc1)c1ccc(Br)s1`, the manual score was 1 (active). Take `C#CC(CO)N(CCN(Cc1ccccc1)C(C#C)CO)Cc1ccccc1` (configuration not stated): the manual score was 0. Regarding `C=C(C)CNC(=S)Nc1nc2c(cc1C(=O)OCC)CCCC2`, the manual score was 1 (active). To `CCOC(=O)N1CCN(C(=O)CN(Cc2ccccc2)S(=O)(=O)c2ccc(OC)c(C)c2)CC1` belongs 0; to `C=CCOn1c(=O)c(-c2cccs2)[n+]([O-])c2ccccc21`, 3; to `O=C(Nc1ccc2c(c1)OCCO2)NC12CC3CC(CC(C3)C1)C2`, 0. For `CCc1ccc(NCc2cc3c(C)nn(-c4ccccc4)c3[nH]c2=O)cc1`, the manual score was 0. With `COc1ccc(-c2nc(C#N)c(NCCCN(C)C)o2)cc1OC`, the manual score is 0. The same measure for `O=C(NC(=S)Nc1ccccc1N1CCCC1)c1ccc([N+](=O)[O-])cc1`: 1 (active).

Regarding `CC(NC(=O)C1CC=CCC1C(=O)O)C1CC2CCC1C2` (configuration not stated), the manual score is 0.
